{"source": "paper PMC7819943", "about": "“Rice protein-binding microarrays: a tool to detect cis-acting elements near promoter regions in rice”", "note": "The full ranking holds about 39,000 sequences; the median of “fluorescence intensity (a.u.)” is about 4,300, and the highest 2% start at about 39,000. Many of the other results were omitted from the sample, so the highest values are more common in it than they were.", "data": [{"biological_target": "T1, OsSMF1 (Oryza sativa, UniProt Q6ZLB0 1-436)", "T1 sequence": "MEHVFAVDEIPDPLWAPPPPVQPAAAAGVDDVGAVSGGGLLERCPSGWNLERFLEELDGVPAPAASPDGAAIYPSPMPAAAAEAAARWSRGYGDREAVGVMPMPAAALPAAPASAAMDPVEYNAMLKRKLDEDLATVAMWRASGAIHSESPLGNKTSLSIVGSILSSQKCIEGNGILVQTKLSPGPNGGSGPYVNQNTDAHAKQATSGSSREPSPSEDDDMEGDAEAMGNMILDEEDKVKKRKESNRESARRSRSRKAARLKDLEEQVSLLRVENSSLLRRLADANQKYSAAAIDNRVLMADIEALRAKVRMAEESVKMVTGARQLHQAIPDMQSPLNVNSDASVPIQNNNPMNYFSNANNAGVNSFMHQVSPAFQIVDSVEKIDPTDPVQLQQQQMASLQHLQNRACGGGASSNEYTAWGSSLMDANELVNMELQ", "assay": "protein-binding microarray (RPBM); PBS, 2% BSA, 51.3 ng/ul salmon testes DNA, 50 uM zinc acetate, 200 nM TF, 25 C, 1 h; high values mean tight binding", "conditions": "protein: recombinant; tags: N-terminal polyhistidine and DsRed monomer fusion (pET32a); chain copies: 2; label: CyDye5-dUTP incorporated in the synthesized complementary strand; 3' TTTTT single-stranded linker to array surface; dsDNA, one strand shown", "method_in_brief": "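The binding signal is fluorescence intensity per feature, in arbitrary units, read on an Axon 4000B scanner. Polyhistidine- and DsRed-tagged transcription factors (N-terminal fusions) from E. coli BL21-CodonPlus were purified on Ni–NTA and applied at 200 nM for 1 h at 25 °C to a double-stranded, BSA-blocked custom Agilent array in buffer with 50 µM zinc acetate.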", "values": [{"sequence": "TCAAATTGTCACATAAGCGTCATGTCAATGCCACGTCAGACGGAGTCACCTAGTGCAG", "binding signal": "27200 fluorescence intensity (a.u.)"}, {"sequence": "TATGTGTTGACACCAAGGCTGACTCGGTTTTCGTCAAGGTCGGAGTCACCTAGTGCAG", "binding signal": "6530 fluorescence intensity (a.u.)"}, {"sequence": "TGCACACCCAGGTTGAAGACGACAATGACGAGCTCGGGCGCGGAGTCACCTAGTGCAG", "binding signal": "3330 fluorescence intensity (a.u.)"}, {"sequence": "ACACTCCAGCATAGTTAATGTTTACTGCTAGGAGGATTCACGGAGTCACCTAGTGCAG", "binding signal": "25600 fluorescence intensity (a.u.)"}, {"sequence": "CTCTTCATTTGTTAATTTAATTTGATTAATTCAGTGCTTCCGGAGTCACCTAGTGCAG", "binding signal": "64900 fluorescence intensity (a.u.)"}, {"sequence": "CTTCTTCGGGCCTTCTTTCAGAACTTTGGGTGGGCCTCACCGGAGTCACCTAGTGCAG", "binding signal": "64300 fluorescence intensity (a.u.)"}, {"sequence": "ACCGACGCGGACAGCCACAGTCCAGTCACACACCACACCACGGAGTCACCTAGTGCAG", "binding signal": "5320 fluorescence intensity (a.u.)"}, {"sequence": "GACGATCAAGATCGACACGACCAACGTGGCATGTTGCGTACGGAGTCACCTAGTGCAG", "binding signal": "9470 fluorescence intensity (a.u.)"}, {"sequence": "CACTCTCCTCCTACACTGCATGCTGCTGCTGACGTGGCTCCGGAGTCACCTAGTGCAG", "binding signal": "24900 fluorescence intensity (a.u.)"}, {"sequence": "AAGCACTCCAAACTGCAACGATTATATCAATAAAATAAAACGGAGTCACCTAGTGCAG", "binding signal": "39000 fluorescence intensity (a.u.)"}, {"sequence": "ACTCCGGTTTTATCCGACGTGGCAGCTGACTCAGCATGGGCGGAGTCACCTAGTGCAG", "binding signal": "44300 fluorescence intensity (a.u.)"}, {"sequence": "CACCCGCCATCGTGGCGGACATTCCAGTATAGGTACGGCACGGAGTCACCTAGTGCAG", "binding signal": "6150 fluorescence intensity (a.u.)"}, {"sequence": "AACATATTAGAATATCGGTCTTAAATTAAATCCCATATAACGGAGTCACCTAGTGCAG", "binding signal": "29100 fluorescence intensity (a.u.)"}, {"sequence": "GCACCAGCCAGTCAGCCCACCATTTCAAACGCCACACTCACGGAGTCACCTAGTGCAG", "binding signal": "60800 fluorescence intensity (a.u.)"}, {"sequence": "GATCAAATTGCCACGTAAGCGCCACGTCAATGCCATGTCACGGAGTCACCTAGTGCAG", "binding signal": "48000 fluorescence intensity (a.u.)"}, {"sequence": "AAACATAACAATATTTTCAACATAAAACAAATAATGTTATCGGAGTCACCTAGTGCAG", "binding signal": "3530 fluorescence intensity (a.u.)"}, {"sequence": "CACGCCAACGCCCAAGCCCACCAACCCAAGTTGAGTCGTGCGGAGTCACCTAGTGCAG", "binding signal": "3360 fluorescence intensity (a.u.)"}, {"sequence": "TCCAAAAGTTCTTGATGTGGCATGGTGGACATGAATTTGTCGGAGTCACCTAGTGCAG", "binding signal": "5240 fluorescence intensity (a.u.)"}, {"sequence": "CATGGTAGAAAATTAGATTATGGTGCATTTGCTGCAAATGCGGAGTCACCTAGTGCAG", "binding signal": "3860 fluorescence intensity (a.u.)"}, {"sequence": "CCCCAATCCTCGCATGCCAACTCACCTGTGTTGCTTTTGCCGGAGTCACCTAGTGCAG", "binding signal": "7550 fluorescence intensity (a.u.)"}, {"sequence": "CACTGTTTGATGCTAAAACATATTACGTGTGCCGTTCATACGGAGTCACCTAGTGCAG", "binding signal": "3580 fluorescence intensity (a.u.)"}, {"sequence": "ATCGATCGATCAATTGGCCAAGGCGGCAAACGGCGGCGGCCGGAGTCACCTAGTGCAG", "binding signal": "4060 fluorescence intensity (a.u.)"}, {"sequence": "GAGTATTTGGCATGGTTGTAGCGTTGGTGACCTGAGTCATCGGAGTCACCTAGTGCAG", "binding signal": "7270 fluorescence intensity (a.u.)"}, {"sequence": "CTCTCGAAGCTGCCCTAGCCTCTCCGCTGCTCCGATCCACCGGAGTCACCTAGTGCAG", "binding signal": "24500 fluorescence intensity (a.u.)"}, {"sequence": "GCAACAGTGTTATGCAACAGTGTCATTCAGTCTCTACACACGGAGTCACCTAGTGCAG", "binding signal": "32000 fluorescence intensity (a.u.)"}, {"sequence": "TCCTTCTTCTTCTCCTTCCTCACTGCAACACTCTTCGGGGCGGAGTCACCTAGTGCAG", "binding signal": "38900 fluorescence intensity (a.u.)"}, {"sequence": "TACACACCATAATTGAAGTATTGAGTCACACATAATTGAACGGAGTCACCTAGTGCAG", "binding signal": "3220 fluorescence intensity (a.u.)"}, {"sequence": "TTGTTTCACCGCTTACGCCACGTGCGCCGCTCAGCTGTATCGGAGTCACCTAGTGCAG", "binding signal": "9840 fluorescence intensity (a.u.)"}, {"sequence": "AAGCTCCCCGGCCAGGCCGCCATCGGCCACGTGAGGTACTCGGAGTCACCTAGTGCAG", "binding signal": "4540 fluorescence intensity (a.u.)"}, {"sequence": "GGGAAGAGAGAAGAGACGAAACAGGGAGGAGGGGATTGGGCGGAGTCACCTAGTGCAG", "binding signal": "3320 fluorescence intensity (a.u.)"}, {"sequence": "GTAGGTGACATGTGTGGTGTCACACTGACTCAGCCATCACCGGAGTCACCTAGTGCAG", "binding signal": "10600 fluorescence intensity (a.u.)"}, {"sequence": "ACGAAACCGCACAAAAGCCGGTGAATTTTCCCGTAATTTGCGGAGTCACCTAGTGCAG", "binding signal": "8780 fluorescence intensity (a.u.)"}, {"sequence": "TTTCGGTCATGAAAACTCAGGACCAAATTTCATCCAAATACGGAGTCACCTAGTGCAG", "binding signal": "29300 fluorescence intensity (a.u.)"}, {"sequence": "GATGACGACGGCGATGACGGCGGGGCGGTTTGGAGCGGGGCGGAGTCACCTAGTGCAG", "binding signal": "4720 fluorescence intensity (a.u.)"}, {"sequence": "CCATCGCCGCCGCCCTCTTCTTCTTCTTCTTGCGAAGCAACGGAGTCACCTAGTGCAG", "binding signal": "19100 fluorescence intensity (a.u.)"}, {"sequence": "TTGAATTGCCATTACAAGCAGAAACTGGGTAGCCCAGCAGCGGAGTCACCTAGTGCAG", "binding signal": "14600 fluorescence intensity (a.u.)"}, {"sequence": "TACTATTAGGTATGTGGTATCCATAACCCTGACACATACCCGGAGTCACCTAGTGCAG", "binding signal": "3600 fluorescence intensity (a.u.)"}, {"sequence": "GAGCTTCTGACTCATCTTTACTAGGAAGGGTCTTTTCAAGCGGAGTCACCTAGTGCAG", "binding signal": "39100 fluorescence intensity (a.u.)"}, {"sequence": "GCGAGGGGCGGGGAGAGCAGCGGCGGCGGCGGAGCGCGGCCGGAGTCACCTAGTGCAG", "binding signal": "39200 fluorescence intensity (a.u.)"}, {"sequence": "CGTCGCCTCGCCTCGTCACGGCCGCCTCCGCCATCGCCTCCGGAGTCACCTAGTGCAG", "binding signal": "6060 fluorescence intensity (a.u.)"}, {"sequence": "GATACGCGGCGGCTGAGTCAGCGTGGGACCCACGTGGGCCCGGAGTCACCTAGTGCAG", "binding signal": "13000 fluorescence intensity (a.u.)"}, {"sequence": "ATAACCGCCCTAATTTACTTTAGCATACGTGGAGTACAAGCGGAGTCACCTAGTGCAG", "binding signal": "6900 fluorescence intensity (a.u.)"}, {"sequence": "GCGGAGCCGACGCGGCGGCGATGCTCGGCCGCGTGGCGGTCGGAGTCACCTAGTGCAG", "binding signal": "3840 fluorescence intensity (a.u.)"}, {"sequence": "TCCAAGCCGTCCACTCCCCTCCGATCCAACGGTCCAAACCCGGAGTCACCTAGTGCAG", "binding signal": "21800 fluorescence intensity (a.u.)"}, {"sequence": "CTGGAGCGGGCGGCCACGGTCACGCCACGTCAGCTTCCATCGGAGTCACCTAGTGCAG", "binding signal": "42100 fluorescence intensity (a.u.)"}, {"sequence": "GTGCGTTGTGTGGTTGGTTGGTCAGTGTCTGGGTGGTCACCGGAGTCACCTAGTGCAG", "binding signal": "26000 fluorescence intensity (a.u.)"}, {"sequence": "CTGCGTTACTTCGACATTGCCCGACGTGTTGACTGTGTTGCGGAGTCACCTAGTGCAG", "binding signal": "4070 fluorescence intensity (a.u.)"}, {"sequence": "GGCGGAGACGCGGGCGTGGCTCGGCGGCCTGCTAGTGTGACGGAGTCACCTAGTGCAG", "binding signal": "3340 fluorescence intensity (a.u.)"}, {"sequence": "TCCGGAGAGTTGACGCAGCGTCAACCGGGTCCGTCGTTCTCGGAGTCACCTAGTGCAG", "binding signal": "3800 fluorescence intensity (a.u.)"}, {"sequence": "ACGCAGTCACGCAGACCACAGGGCGATGCAGCGGACCGACCGGAGTCACCTAGTGCAG", "binding signal": "40900 fluorescence intensity (a.u.)"}, {"sequence": "CCGAGAGAAAGAGAGCAAGAGAGAGAGACGGGCTCAAGAGCGGAGTCACCTAGTGCAG", "binding signal": "4560 fluorescence intensity (a.u.)"}, {"sequence": "CTTATCAGTCGTAGCTCAACCTATAAGAGGCCTAAATATACGGAGTCACCTAGTGCAG", "binding signal": "32800 fluorescence intensity (a.u.)"}, {"sequence": "GAGGAGGAGGAGGCTGATGTGGCAGCCTGACATGTGGGGCCGGAGTCACCTAGTGCAG", "binding signal": "7020 fluorescence intensity (a.u.)"}, {"sequence": "TTCTATTCTCCCAAAATTCCTATAGAACGAGATATTCCATCGGAGTCACCTAGTGCAG", "binding signal": "22200 fluorescence intensity (a.u.)"}]}]}
